Source: PubChem BioAssay
S2 tox = cell viability loss in ATXN counter-screen; S2 cells (HEK-293 line with an ATXN2-luciferase reporter) viability, CellTiter-Fluor protease fluorescence, 24 h; Potency, µM (highest dose often 56.7 µM), actives largely listed as cytotoxic; 400,000 compounds, 0.49% hits; note: nearly all actives have a fitted effect of over 40% in size
ATXN2 expr inh = inhibitors of ATXN2 expression. HEK-293 ATXN2-luciferase reporter, luminescence, 24 h. Potency, µM (highest dose often 57 µM), for inactives: at the highest dose activity change, negative = inhibition, most hits filed as inhibitors. 360,000 compounds, 0.72% hits. AID 1745845; note: % is set by controls: 0 for no effect and ±100 for the full control effect; nearly all actives have a fitted effect of over 55% in size
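ATXN2-luciferase reporter cells (luciferase flanked by upstream and downstream ATXN2 gene portions) were treated 24 h at 37 °C with compounds at up to 57 uM. SteadyGlo luminescence gave expression; GF-AFC fluorescence gave viability.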
TGFb SMAD3 inh = TGF-b pathway inhibition; HepG2 CAGA-GFP TGF-b/SMAD3 reporter, GFP fluorescence, 18 h; TGF-beta stimulated, 500 pg/mL final; Potency, µM (doses to about 46.1 µM), without a hit: at the highest dose activity, negative = inhibition, most hits filed as inhibitors; 410,000 compounds, 1.2% hits; AID 588855; note: % is set by controls: 0 for no effect and ±100 for the full control effect; nearly all actives have a fitted effect of over 65% in size
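GFP signal (ex488/em500-530) from TGF-beta-stimulated HEPG2 CAGA-GFP cells, 500 pg/mL final, 18 h at 37 degrees C in DMEM plus 1% FBS, normalized to unstimulated and DMSO-stimulated controls.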
HepG2 tox-1 = HepG2 cytotoxicity, counter-screen for TGF-b inhibitors | HepG2 CAGA-GFP viability, ATP luminescence, 18 h | Potency, µM (series often up to 46.1 µM), for the others: at the top dose activity change, negative = cytotoxicity, actives largely listed as cytotoxic | 410,000 compounds, 0.76% hits
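HepG2 CAGA-GFP cells (1000/well, DMEM with 1% FBS) received compound, then TGF-beta at 500 pg/mL final, and were incubated 18 hours at 37 degrees C. Viability was read by CellTiter-Glo luminescence. Media-only wells were set as complete cell-killing and DMSO as no toxicity.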
TGFb confirm = confirmation of TGF-b signaling inhibitors in HepG2 reporter cells; shares compounds with TGFb SMAD3 inh; HepG2 CAGA-GFP TGF-b reporter, GFP fluorescence, 18 h; cells stimulated with TGF-beta, 500 pg/mL; Potency, µM (top dose mostly 46.1 µM), for inactives: at the top dose activity, negative = inhibition, usual class: inhibitors; 1,600 compounds, 63% hits; note: % is set by controls: 0 for no effect and ±100 for the full control effect; nearly all actives have a fitted effect of over 65% in size
HepG2 tox-2 = HepG2 cytotoxicity, TGF-b inhibitor counterscreen; Potency, µM (highest dose often 46.1 µM), for inactives: top-dose activity, negative = cytotoxicity, usual class: inhibitors; HepG2 CAGA-GFP viability, ATP luminescence, 18 h; cells stimulated with TGF-beta, 500 pg/mL; shares compounds with TGFb SMAD3 inh; 1,600 compounds, 27% hits; note: % is set by controls: 0 for no effect and ±100 for the full control effect; nearly all actives have a fitted effect of over 70% in size
TGFb CCL64 inh = orthogonal confirmation of TGF-b inhibitors in CCL64 cells. shares compounds with TGFb SMAD3 inh. CCL64 CAGA-GFP reporter, TGF-b stimulated, GFP fluorescence, 18 h. Potency, µM (series often up to 46.1 µM), for inactives: at the top dose activity, negative = inhibition, most hits filed as inhibitors. 1,600 compounds, 41% hits; note: nearly all actives have a fitted effect of over 65% in size
TGFb COP inh = validation of TGF-b inhibitors in HepG2 COP promoter reporter. shares compounds with TGFb SMAD3 inh. HepG2 COP-GFP TGF-b reporter, GFP fluorescence, 18 h; cells stimulated by added recombinant TGF-beta. Potency, µM (top dose mostly 46.1 µM), for the others: at the top dose activity, negative = inhibition, usual class: inhibitors. 1,600 compounds, 3% hits. AID 720537; note: nearly all actives have a fitted effect of over 70% in size
* = called active by the depositor; i = inactive; u = inconclusive; x = no result given; ! = not confirmed by another sample; [ ] = dose if it differs, or a comment. Compounds with a hit are over-represented: about 2.3% of the library has one in this group of screens. Calls come from the whole dose curve; as a rule, active = well fitted curve in the direction sought with a large enough effect; inconclusive = small, poorly fitted or top-dose-only effect, or another doubt; inactive = no such curve, though single readings can be large; an effect the other way counts as inactive or inconclusive. Potency is the fitted concentration of half-maximal effect.

SMILES	S2 tox	ATXN2 expr inh	TGFb SMAD3 inh	HepG2 tox-1	others
CCCSc1cc(OC)c(CCN)cc1OC	i	x	x	x
NC(=O)c1c(Br)n(C2OC(CO)C(O)C2O)c2ncnc(N)c12 (stereo not drawn)	u	21µM*	1.4µM*	-18%	TGFb confirm=2.1µM*;HepG2 tox-2=u;TGFb CCL64 inh=u;TGFb COP inh=20%
C[C@@H]1CNC(=O)c2c(C(=O)Nc3cccc(Cl)c3)ncn21	u	-12%	u	-8%
CSCCC(c1nnnn1C1CCCCC1)N1CCC(n2c(=O)[nH]c3ccccc32)CC1 (stereo not drawn)	u	u	14µM*	-2%	TGFb confirm=26µM*;HepG2 tox-2=-20%;TGFb CCL64 inh=-31%;TGFb COP inh=-1%
NC(=O)c1cn(C2OC(CO)C(O)C2O)c2ncnc(N)c12 (stereo not drawn)	x	0.28µM*!	0.11µM*	-47%	TGFb confirm=0.092µM*;HepG2 tox-2=0.065µM*;TGFb CCL64 inh=0.23µM*;TGFb COP inh=-12%
CC1CCCN(CCCNC(=O)c2ccc3c(c2)N(Cc2cccc(Cl)c2)C(=O)c2ccccc2S3=O)C1 (stereo not drawn)	u	x	18µM*	13µM*
COc1ccc2c3c1O[C@H]1[C@@H](O)C=C[C@H]4[C@@H](C2)NCC[C@@]341	i	x	x	x
COc1cc2nc(N(C)C)c(CNCCc3c[nH]c4ccccc34)cc2c(OC)c1OC	i	x	x	x
O=[N+]([O-])c1c(Cl)c(Cl)cc(Cl)c1Cl	i	11%[116 µM]	x	x
O=c1c2ccccc2sn1-c1ccc(Cl)cc1	18µM*	u	u	-78%
Cc1cc(C)cc(NC(=O)CN2C(=O)CN=C(c3ccccc3)c3cc(Cl)ccc32)c1	x	x	u	-46%
C[C@H]1O[C@@H](O[C@H]2[C@@H](O)C[C@@H](O[C@H]3[C@@H](O)C[C@H](O[C@H]4CC[C@@]5(C)[C@H](CC[C@@H]6[C@@H]5CC[C@]5(C)[C@@H](C7=CC(=O)OC7)CC[C@]65O)C4)O[C@@H]3C)O[C@@H]2C)C[C@H](O)[C@@H]1O	x	x	0.32µM*	-49%
COc1ccc(C(=O)Oc2cccc3cccnc23)cc1S(=O)(=O)N1CCOCC1	i	-11%	13µM*	13µM*
COc1ccc(CC(=O)N2C[C@H]3C[C@@H](C2)c2cccc(=O)n2C3)cc1	i	4%	14%	5%
O=c1[nH]c2ccccc2n1C1CCN(C(c2ccccc2OC(F)(F)F)c2nnnn2Cc2ccccc2)CC1 (stereo not drawn)	10µM*	18µM*	11µM*	-39%
CN(Cc1cccc(-c2ccncc2)c1)C(=O)Oc1ccccc1Cc1ccccc1	18µM*	u	x	x
NC1=C(Br)C(=O)c2ccccc2C1=O	u	u	5.6µM*	5.6µM*	TGFb confirm=5.2µM*;HepG2 tox-2=8.2µM*;TGFb CCL64 inh=9.2µM*;TGFb COP inh=u
Cc1ccc(C(=O)N[C@@H](C)CN2C3=NC[C@@H](Cc4ccccc4)N3C[C@H]2Cc2ccc(O)cc2)cc1Br	25µM*	u	u	-103%
COc1cccc(CN2CCc3nc(N4CCN(c5ncccn5)CC4)ncc3C2)c1	u	u	u	-23%
Cc1cc(N2CCCCC2)nc2ccc(NC(=O)/C=C/c3ccc(OC(C)C)cc3)cc12	i	-10%	u	-23%
CN1C(=O)c2ccccc2Sc2ccc(NC(=O)N3CCN(c4ccccc4)CC3)cc21	x	x	u	-21%
Cc1ccc(CNC(=O)C(=O)NCC(c2cccnc2)N2CCN(c3ccc(F)cc3)CC2)cc1 (stereo not drawn)	i	u	7%	4%
CC(C)CCNC(=O)c1c(N)n(Cc2ccc3c(c2)OCO3)c2nc3ccccc3nc12	i	u	2%	-3%
CC(C)c1oc(=O)cc2c1[C@@H](O)[C@H]1OC(=O)[C@@]3(C)C[C@@H](O)[C@@H](O)[C@@]2(C)C13 (stereo partly drawn)	u	u	8.9µM*	-25%	TGFb confirm=2.9µM*;HepG2 tox-2=u;TGFb CCL64 inh=5.2µM*;TGFb COP inh=16%
CN1[C@H]2CC[C@@H]1[C@@H](C(=O)O)[C@@H](OC(=O)c1ccccc1)C2	i	x	x	x
SMILES	S2 tox	ATXN2 expr inh	TGFb SMAD3 inh	HepG2 tox-1	others
CN1C(=O)/C(=C/C=C/c2ccco2)C(=O)NC1=S	i	3%	u	-11%
O=C(c1ccccc1)C(CN1CCCC1)c1ccccc1 (stereo not drawn)	x	u	u	5.6µM*
COc1ccc(C(=O)N2CCOCC2)cc1S(=O)(=O)N1CCC(C)CC1	i	7%	11%	8%
Cc1ccc(C)c(NC(=O)Cn2c(=O)oc3cc(S(=O)(=O)NCc4ccccc4)ccc32)c1	i	-9%	u	-37%
O=C(O)c1ccc(=O)[nH]c1	i	12%	x	x
COc1ccc(C(c2nnnn2-c2ccc(OC)cc2)N2CCC(n3c(=O)[nH]c4ccccc43)CC2)cc1 (stereo not drawn)	u	u	11µM*	-2%	TGFb confirm=16µM*;HepG2 tox-2=-27%;TGFb CCL64 inh=13µM*;TGFb COP inh=51%
O=c1[nH]c2ccccc2n1C1CCN(C(c2cccc3ccccc23)c2nnnn2-c2ccc3c(c2)OCCO3)CC1 (stereo not drawn)	u	-22%	u	-13%
CCN(CCCl)c1cc(CN(C)C)cc(NC(=O)c2ccc(C(=O)Nc3cc(CN(C)C)cc(N(CC)CCCl)c3)cc2)c1	x	0.71µM*	4µM*	-104%	TGFb confirm=1µM*;HepG2 tox-2=1µM*;TGFb CCL64 inh=1µM*;TGFb COP inh=u
CC(=O)c1cn(Cc2ccc(F)cc2)c2ccccc12	i	-27%	u	-25%	TGFb confirm=9.2µM*;HepG2 tox-2=4.1µM*;TGFb CCL64 inh=3%;TGFb COP inh=17%
C[C@]12COC(=O)C[C@@H]1CC[C@@H]1[C@H]2CC[C@@]2(C)[C@H]1CC[C@]2(C)O	x	5%	x	x
